This passage reports Potency results from PubChem BioAssay (Tox21).

Inconclusive results are not listed. Activity calls are given as the source filed them. Unless noted, calls come from the whole dose curve.

Assay [1] is described as follows: Nuclear factor erythroid 2-related factor 2/antioxidant responsive element (Nrf2/ARE) small molecule agonists: qHTS cell viability counter screen in human keratinocytes (AID 1919968; active = well fitted curve in the direction sought with a large enough effect in the repeat runs; an effect the other way counts as inactive or inconclusive; note: nearly all actives have a fitted effect of over 55% in size). In a few lines:
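KeratinoSens cells (HaCaT keratinocytes stably carrying an ARE-luciferase reporter) were seeded at 1,500 cells/well and rested 5 h at 37 C/5% CO2. They were then exposed to compounds in DMSO for 23 h. Viability was read by CellTiter-Fluor fluorescence after 1 h.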

Assay [2] can be described thus: Nuclear factor erythroid 2-related factor 2/antioxidant responsive element (Nrf2/ARE) small molecule agonists: luciferase reporter gene qHTS assay in human keratinocytes (AID 1919969). Note: nearly all actives have a fitted effect of over 35% in size. Note: potency is the fitted concentration of half-maximal effect. A general note: Reporter assays use an easily measured gene product as a stand-in for the process of interest.
Assay [3] addresses Gonadotropin-releasing hormone receptor (Homo sapiens) (UniProt P30968). The assay can be described thus: Human gonadotropin-releasing hormone receptor (GnRHR) small molecule agonists, calcium flux assay in GnRHR-HEK293 cells (AID 1920063). Note: nearly all actives have a fitted effect of over 35% in size. The essentials: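 HEK293 cells stably expressing human GnRHR were plated 18 h at 37 °C, loaded with calcium dye 1 h at 37 °C, then given compound in agonist mode; fluorescence (Ex/Em 480/540) read kinetically for 3 min at 1 s intervals.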
In general terms: Calcium flux is commonly read through the fluorescence of an indicator in the cells.

In assay [4] the target is KiSS-1 receptor (Homo sapiens) (UniProt Q969F8). The experiment in a line: Human kisspeptin (KISS1R) small molecule agonists, calcium flux assay in KISS1R-HEK293 cells (AID 1920064; active = well fitted curve in the direction sought with a large enough effect in the repeat runs; an effect the other way counts as inactive or inconclusive). The essentials:
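HEK293 cells stably expressing human KISS1R were plated 18 h at 37 °C, loaded with calcium dye for 1 h at 37 °C, then given compound by pin tool. Fluorescence (Ex/Em 480/540) was read kinetically for 3 min.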

A short description of assay [5]: G protein-coupled receptor (GPCR) small molecule agonists, calcium flux assay: HEK293 wild type cell line counter screen (AID 1920065). In a few lines: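 Cells were plated and cultured 18 h at 37 C/5% CO2, then loaded with calcium dye for 1 h at 37 C. Compounds in DMSO were pin-transferred in agonist mode, and fluorescence (Ex/Em 480/540) was read kinetically for 3 min at 1 s intervals.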

A short description of assay [6]: p53 small molecule agonists, cell-based qHTS assay with human liver microsomes (AID 1963577).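 Note: p53 response element beta-lactamase reporter cells with liver microsomes plus NADPH.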 The essentials:
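In this qHTS, p53 response-element beta-lactamase cells receive test compound together with a microsome/NADPH activating system (0.5 mg/mL final each) and are incubated 16 h at 37 C before LiveBLAzer fluorescence detection.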
(In qHTS, concentration-response curves come from the screen itself.)

The nature of assay [7]: p53 small molecule agonists, cell-based qHTS assay with rat liver microsomes (AID 1963578). In a few lines:
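Agonist mode in p53RE-bla reporter cells, with compounds co-incubated 16 h at 37 C alongside 0.5 mg/mL rat liver microsomes and 0.5 mg/mL NADPH (final), followed by a 2 h LiveBLAzer detection step.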

Assay [8] is described as follows: p53 small molecule agonists, cell-based qHTS assay with human liver microsomes: qHTS cell viability counter screen (AID 1963579). Note: nearly all actives have a fitted effect of over 45% in size. In a few lines: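 Metabolically activated exposure: compounds, human liver microsomes and NADPH (0.5 mg/mL final apiece) were added to p53RE-bla cells seeded 5 h earlier, left 16 h at 37 C, and then assessed for viability by CellTiter-Glo luminescence.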

Assay [9] is described as follows: p53 small molecule agonists, cell-based qHTS assay with rat liver microsomes: qHTS cell viability counter screen (AID 1963580). Note: nearly all actives have a fitted effect of over 45% in size. The essentials:
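p53RE-bla HCT-116 cells were exposed 16 h at 37 C to compounds with rat liver microsomes (0.5 mg/mL) and NADPH (0.5 mg/mL). Viability was measured in the same wells as ATP content by CellTiter-Glo luminescence.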

Assay [10] in a line: p53 small molecule agonists, cell-based qHTS assay: qHTS cell viability counter screen (AID 1963581). Note: nearly all actives have a fitted effect of over 45% in size. In a few lines: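 p53RE-bla HCT-116 cells were exposed to compounds for 16 h at 37 C; after the beta-lactamase FRET read in the same wells, CellTiter-Glo was added and luminescence (intracellular ATP) read after 30 min at room temperature.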
A short description of assay [11]: p53 small molecule agonists, cell-based qHTS assay (AID 1963582; active = well fitted activation curve with a large enough effect in the signal ratio in the repeat runs, not every such curve was filed as active; the % refers to the signal ratio). The essentials: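 p53RE-bla beta-lactamase reporter cells rested 5 h at 37 C/5% CO2, then received compounds in DMSO by pin transfer and were incubated 16 h at 37 C. LiveBLAzer B/G FRET substrate was loaded for 2 h at room temperature before fluorescence reading.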
The target in assay [12] is 5-hydroxytryptamine receptor 2A (Homo sapiens) (UniProt P28223). The assay can be described thus: 5-hydroxytryptamine receptor 2A (HTR2A) small molecule antagonists, cell-based qHTS assay (AID 1963586). Note: nearly all actives have a fitted effect of over 45% in size. The essentials:
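Antagonist-mode intracellular calcium assay: DOI (4 nM) added after 5 min compound pre-incubation at room temperature to dye-loaded HTR2A-CHO cells. Fluorescence followed for 3 min, sampled every second.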

For assay [13] the target is unchanged. The experiment in a line: 5-hydroxytryptamine receptor 2A (HTR2A) small molecule agonists, cell-based qHTS assay (AID 1963587). Note: nearly all actives have a fitted effect of over 30% in size. The essentials: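 CHO cells stably expressing human HTR2A, plated 18 h, loaded with calcium dye 1 h at 37 C. Agonist mode: compounds added and intracellular calcium fluorescence recorded kinetically for 2 min at 1 sec intervals.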

Assay [14] has as its target Muscarinic acetylcholine receptor M1 (Homo sapiens) (UniProt P11229). The assay can be described thus: Cholinergic receptor muscarinic 1 (CHRM1) small molecule antagonists, cell-based qHTS assay (AID 1963588). Note: nearly all actives have a fitted effect of over 40% in size. In a few lines: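 CHRM1-CHO calcium-flux assay, antagonist mode. Cells were seeded 18 h, dye-loaded 1 h at 37 C and given compound for 5 min at RT, then acetylcholine was added at 50nM. FDSS fluorescence was read 3 min; 15 concentrations, three runs.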

The target is the same in assay [15]. The experiment in a line: Cholinergic receptor muscarinic 1 (CHRM1) small molecule agonists, cell-based qHTS assay (AID 1963589). Note: nearly all actives have a fitted effect of over 35% in size. The essentials: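 CHO cells stably expressing human CHRM1, seeded 18 h at 37 C/5% CO2, dye-loaded 1 h at 37 C, then given compound in agonist mode; intracellular calcium fluorescence read kinetically at 1 s intervals. Fifteen concentrations, three independent runs.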

Assay [16] can be described thus: cAMP Responsive Elements (CRE) small molecule agonists, cell-based qHTS assay (AID 1963590). The essentials: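 CRE-bla HEK 293T cells in DMEM with 10% dialyzed FBS, NEAA, pyruvate and 25 mM HEPES were plated 18 h at 37 C/5% CO2, then exposed to compounds in DMSO for 3 h before LiveBLAzer B/G FRET substrate addition.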
A short description of assay [17]: cAMP Responsive Elements (CRE) small molecule antagonists, cell-based qHTS assay (AID 1963591; active = well fitted inhibition curve with a large enough effect in the signal ratio in the repeat runs, not every such curve was filed as active; the % refers to the signal ratio). The essentials:
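CRE-bla HEK293T cells were plated 18 h at 37 °C/5% CO2, pinned with compound in DMSO, then stimulated with NKH477 at 0.25 uM final for 3 h. LiveBLAzer B/G FRET substrate was added and plates incubated 2 h at room temperature.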

Assay [18] addresses Beta-2 adrenergic receptor (Homo sapiens) (UniProt P07550). The assay can be described thus: Adrenergic beta2 receptor (ADRB2) small molecule antagonists, cell-based qHTS assay (AID 1963592). Note: series mostly up to about 92 µM; nearly all actives have a fitted effect of over 50% in size. In a few lines: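 Cells (CHO, stable ADRB2 overexpression) incubated 18-20hr at 37C; compounds added from DMSO; agonist mix (1nM isoproterenol, 100uM IBMX, 25uM Ro-20-1724) added; 0.5hr RT; d2-cAMP and anti-cAMP-cryptate added; 1hr RT; 665/615 nm read.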

Assay [19] has the same target. The experiment in a line: Adrenergic beta2 receptor (ADRB2) small molecule agonists, cell-based qHTS assay (AID 1963593).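 Note: CHO cells stably overexpressing human ADRB2.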 The essentials: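 CHO cells stably over-expressing ADRB2 were plated overnight at 37C, then dosed with compounds plus a stimulation mix containing 100uM IBMX and 25uM Ro-20-1724 for 0.5hr at room temperature. cAMP was measured by HTRF competition, 1hr.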

Assay [20] concerns the target D(2) dopamine receptor (Homo sapiens) (UniProt P14416). The experiment in a line: Dopamine D2 receptor (DRD2) small molecule agonists, cell-based qHTS assay (AID 1963594). Note: nearly all actives have a fitted effect of over 35% in size. In a few lines:
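HEK293 cells stably expressing human DRD2, pre-treated with PDE inhibitor Ro20-1724 (0.1 mM final) and compound 10 min at room temperature, then stimulated with NKH477 (200nM […]) for 30 min. cAMP read by HTRF (665/620 nm).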

KiSS-1 receptor (Homo sapiens), sequence (Q969F8 whole entry, looked up): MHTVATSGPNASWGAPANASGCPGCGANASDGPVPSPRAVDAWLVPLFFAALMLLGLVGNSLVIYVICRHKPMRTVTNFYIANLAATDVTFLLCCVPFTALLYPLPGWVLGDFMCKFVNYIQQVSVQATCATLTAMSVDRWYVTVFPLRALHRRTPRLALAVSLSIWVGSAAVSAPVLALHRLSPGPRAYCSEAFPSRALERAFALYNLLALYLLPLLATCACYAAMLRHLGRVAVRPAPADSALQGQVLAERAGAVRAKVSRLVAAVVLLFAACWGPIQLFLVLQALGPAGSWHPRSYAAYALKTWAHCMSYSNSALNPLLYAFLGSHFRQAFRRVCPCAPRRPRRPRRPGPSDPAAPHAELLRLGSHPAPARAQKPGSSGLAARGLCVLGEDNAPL
5-hydroxytryptamine receptor 2A (Homo sapiens), sequence (P28223 whole entry, looked up): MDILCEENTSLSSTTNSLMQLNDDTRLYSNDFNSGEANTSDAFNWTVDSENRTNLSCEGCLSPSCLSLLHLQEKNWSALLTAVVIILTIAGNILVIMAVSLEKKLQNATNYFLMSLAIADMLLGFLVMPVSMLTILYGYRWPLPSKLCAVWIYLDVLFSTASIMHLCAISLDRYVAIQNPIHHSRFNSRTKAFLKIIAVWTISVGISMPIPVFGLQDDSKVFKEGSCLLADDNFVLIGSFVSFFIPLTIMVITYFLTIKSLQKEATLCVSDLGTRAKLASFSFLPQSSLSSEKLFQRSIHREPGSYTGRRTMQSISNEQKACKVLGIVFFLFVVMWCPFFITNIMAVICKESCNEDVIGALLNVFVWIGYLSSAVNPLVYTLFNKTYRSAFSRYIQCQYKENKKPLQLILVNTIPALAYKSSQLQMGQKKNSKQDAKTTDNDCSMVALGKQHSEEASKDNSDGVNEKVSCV
Beta-2 adrenergic receptor (Homo sapiens), sequence (P07550 whole entry, looked up): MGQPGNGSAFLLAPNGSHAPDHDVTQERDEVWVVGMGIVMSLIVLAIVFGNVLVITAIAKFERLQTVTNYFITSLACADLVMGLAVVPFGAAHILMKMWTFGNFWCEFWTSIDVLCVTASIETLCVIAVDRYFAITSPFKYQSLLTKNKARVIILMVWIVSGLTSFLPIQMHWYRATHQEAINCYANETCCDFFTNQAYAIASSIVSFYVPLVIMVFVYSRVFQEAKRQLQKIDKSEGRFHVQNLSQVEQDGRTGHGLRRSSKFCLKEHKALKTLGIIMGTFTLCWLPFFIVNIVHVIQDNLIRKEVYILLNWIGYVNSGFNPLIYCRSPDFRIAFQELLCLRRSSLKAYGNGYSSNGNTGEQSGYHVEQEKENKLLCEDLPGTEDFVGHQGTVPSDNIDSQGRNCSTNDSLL
Muscarinic acetylcholine receptor M1 (Homo sapiens), sequence (P11229 whole entry, looked up): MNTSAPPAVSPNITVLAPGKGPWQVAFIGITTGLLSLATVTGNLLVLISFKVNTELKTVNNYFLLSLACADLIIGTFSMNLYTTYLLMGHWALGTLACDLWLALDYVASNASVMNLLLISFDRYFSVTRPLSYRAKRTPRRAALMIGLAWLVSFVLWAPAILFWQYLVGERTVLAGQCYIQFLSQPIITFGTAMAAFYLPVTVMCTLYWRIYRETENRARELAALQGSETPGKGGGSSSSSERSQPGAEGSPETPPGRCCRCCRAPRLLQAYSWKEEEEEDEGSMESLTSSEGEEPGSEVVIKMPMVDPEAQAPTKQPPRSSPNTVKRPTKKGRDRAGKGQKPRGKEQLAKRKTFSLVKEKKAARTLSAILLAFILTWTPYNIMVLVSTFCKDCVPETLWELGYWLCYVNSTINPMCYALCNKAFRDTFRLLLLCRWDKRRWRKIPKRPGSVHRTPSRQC
Gonadotropin-releasing hormone receptor (Homo sapiens), sequence (P30968 whole entry, looked up): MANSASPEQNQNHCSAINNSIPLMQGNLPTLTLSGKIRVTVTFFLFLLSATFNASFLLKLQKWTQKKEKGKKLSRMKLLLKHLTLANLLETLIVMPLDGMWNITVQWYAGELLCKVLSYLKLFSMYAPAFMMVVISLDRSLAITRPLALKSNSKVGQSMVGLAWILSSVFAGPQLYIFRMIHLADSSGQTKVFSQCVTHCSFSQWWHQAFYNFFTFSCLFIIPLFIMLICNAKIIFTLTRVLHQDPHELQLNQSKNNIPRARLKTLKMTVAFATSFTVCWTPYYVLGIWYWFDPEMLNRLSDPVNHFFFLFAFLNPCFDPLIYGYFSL
D(2) dopamine receptor (Homo sapiens), sequence (P14416 whole entry, looked up): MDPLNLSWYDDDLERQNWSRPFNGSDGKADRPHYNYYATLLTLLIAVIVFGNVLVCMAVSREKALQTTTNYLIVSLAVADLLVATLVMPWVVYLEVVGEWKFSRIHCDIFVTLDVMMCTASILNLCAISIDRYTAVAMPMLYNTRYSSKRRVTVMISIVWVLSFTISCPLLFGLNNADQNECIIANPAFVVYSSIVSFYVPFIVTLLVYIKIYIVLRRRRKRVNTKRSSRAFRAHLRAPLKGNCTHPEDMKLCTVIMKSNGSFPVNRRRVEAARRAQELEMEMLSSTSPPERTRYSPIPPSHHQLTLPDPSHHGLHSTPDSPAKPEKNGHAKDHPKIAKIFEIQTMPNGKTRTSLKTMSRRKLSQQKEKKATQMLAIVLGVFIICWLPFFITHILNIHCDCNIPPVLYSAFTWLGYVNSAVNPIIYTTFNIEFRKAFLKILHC

Take `CCC(C)C1CCCCC1=O` (stereo not given): the Potency entry in [1], in assay [2], in [3], in [4], in [5] and in assay [6] was “inactive” each time. Further, the Potency result in assay [7], in assay [8], in assay [9], in [10], in assay [11] and in assay [12] was “inactive” each time. The Potency result in assay [13], in assay [14], in [15], in assay [16], in assay [17] and in assay [18] was “inactive” in each case. Moreover, the Potency entry in assay [19] and in assay [20] was “inactive” each time.
As to `CCCC(C)CO` (stereo not given), the Potency entry in [1], in [2], in assay [3], in assay [4], in assay [5] and in assay [6] was “inactive” each time. Further, the Potency result in [7], in [8], in [9], in assay [10], in [11] and in [12] was “inactive” in each case. For the same compound, the Potency result in assay [13], in assay [14], in assay [15], in [16], in assay [17] and in [18] was “inactive” throughout. In addition, the Potency result in [19] and in assay [20] was “inactive” throughout.
For the compound `Oc1cc(O)c2c(c1)O[C@H](c1ccc(O)c(O)c1)[C@H](O)C2`, the Potency result in assay [1], in assay [2], in assay [3], in [4], in assay [5] and in assay [6] was “inactive” each time. Further, the Potency result in assay [7], in [8], in [9], in [10], in [11] and in assay [12] was “inactive” each time. Also, the Potency result in [13], in [14], in [15], in assay [16], in [17] and in assay [18] was “inactive” each time. Further, the Potency result in assay [19] and in assay [20] was “inactive” each time.
With `CCOC(OCC)OCC`, the Potency entry in assay [1], in assay [2], in [3], in assay [4], in assay [5] and in [6] was “inactive” each time. Further, the Potency result in assay [7], in [8], in assay [9], in [10], in assay [11] and in assay [12] was “inactive” in each case. The Potency entry in assay [13], in [14], in assay [15], in [16], in [17] and in [18] was “inactive” each time. Also, the Potency entry in assay [19] and in assay [20] was “inactive” throughout.
As for `CCCCCCCOC(C)=O`, the Potency result in assay [1], in assay [2], in assay [3], in assay [4], in [5] and in assay [6] was “inactive” in each case. Moreover, the Potency result in assay [7], in assay [8], in [9], in [10], in assay [11] and in [12] was “inactive” each time. The Potency result in assay [13], in assay [14], in [15], in assay [16], in [17] and in [18] was “inactive” each time. Moreover, the Potency entry in assay [19] and in [20] was “inactive” throughout.
Consider `Cc1ccc2c(ccc3ccccc32)c1`, for which the Potency entry in assay [1], in assay [2], in assay [3], in assay [4], in assay [5] and in assay [6] was “inactive” throughout. For the same compound, the Potency entry in assay [7], in [8], in [9], in assay [10], in [11] and in [12] was “inactive” each time. The Potency result in assay [13], in [14], in assay [15], in [16], in assay [17] and in assay [18] was “inactive” each time. Further, the Potency entry in assay [19] and in assay [20] was “inactive” each time.
In the case of `CCCCC(CC)C(=O)OCCOCCOCCOC(=O)C(CC)CCCC` (stereo not given), the Potency entry in assay [1], in assay [3], in assay [4], in assay [5], in assay [6] and in assay [7] was “inactive” each time. The Potency entry in assay [8], in [9], in assay [10], in assay [11], in assay [12] and in assay [13] was “inactive” in each case. In addition, the Potency entry in assay [14], in assay [15], in [16], in [17], in assay [18] and in assay [19] was “inactive” each time. In assay [20], the Potency result was “inactive”. For the same compound, the Potency in [2] was 68.6 µM (active).
